Test results: PubChem BioAssay AID2435 (The Scripps Research Institute Molecular Screening Center, 2010)
In all, about 320,000 compounds went through this assay and about 1,000 (0.31%) were called active. For the sample, actives were picked, then their nearest neighbours and some compounds at random. A number with no mark means an inactive call.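 Rule for the calls: active = activation above the mean of all tested compounds plus 3 SD, cutoff set per screening run (cut at about 20% in these data); inactive = the rest.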

Each compound was assayed against Oxytocin receptor (Homo sapiens) (UniProt P30559) (assay: oxytocin receptor activation by calcium flux – fluorescence, CHO-OTR cells, Fluo-8 calcium, primary screen (AID 2435;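 note: peak over basal fluorescence ratio from a 100 s FLIPR kinetic read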)). Conditions: Fluo-8 calcium fluorescence, at 3 µM, hits give high values, normalized: DMSO 0%, oxytocin 100%.
Sequence of Oxytocin receptor (Homo sapiens) (P30559 whole entry, looked up): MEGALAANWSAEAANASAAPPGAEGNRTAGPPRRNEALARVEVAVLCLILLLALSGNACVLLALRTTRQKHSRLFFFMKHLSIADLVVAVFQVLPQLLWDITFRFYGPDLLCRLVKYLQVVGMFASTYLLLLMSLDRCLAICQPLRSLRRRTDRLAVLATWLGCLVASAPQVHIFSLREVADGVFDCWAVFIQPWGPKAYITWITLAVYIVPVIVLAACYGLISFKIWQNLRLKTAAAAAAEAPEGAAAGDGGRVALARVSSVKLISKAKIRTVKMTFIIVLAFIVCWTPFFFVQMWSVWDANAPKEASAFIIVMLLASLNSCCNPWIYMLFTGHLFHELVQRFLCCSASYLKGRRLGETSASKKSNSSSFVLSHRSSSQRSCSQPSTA

Row | Structure (SMILES) | activation
1 | Nc1c(C(=O)c2cccs2)sc2nsc(SCCN3CCCCC3)c12 | 50.2% (active)
2 | Cn1c2ccccc2c(=O)c2c(O)cccc21 | -1.89%
3 | CCOC(=O)N1CCN(CCC(=O)Nc2ccccc2)CC1 | -0.17%
4 | CCc1ccc(C2N3CC4([N+](=O)[O-])CN2CC([N+](=O)[O-])(C3)C4(C)C)cc1 (stereo unspecified) | -1.26%
5 | Cc1nc(C(=O)NCc2ccccc2)sc1C1(C)CC(c2cccnc2)=NO1 (stereo unspecified) | 21.7% (active)
6 | COC(=O)Cc1ccc(NC(=S)NCc2ccc(Cl)cc2)cc1 | 7.5%
7 | COc1ccc(Cn2c(O)c(/C=C3/C=CC=N3)c(=O)[nH]c2=O)cc1 | -0.07%
8 | O=C(NCCCc1ccccc1)C(=O)NCC1OCCN1S(=O)(=O)c1ccccc1 (stereo unspecified) | -0.3%
9 | CC1=CC2=NC(=O)/C(=C/c3coc4ccccc4c3=O)C(=N)N2O1 | 30.4% (active)
10 | COC(=O)CN(c1nc(C)c(Cl)c(OC)n1)S(=O)(=O)c1ccc(C)cc1 | -1.64%
11 | O=C(OCCN=C1NS(=O)(=O)c2ccccc21)c1cccc([N+](=O)[O-])c1 | 1.88%
12 | Cc1cc(N)n2nc(-c3ccc(C(C)(C)C)cc3)cc2n1 | -1.18%
13 | CCNc1ccc(C(=O)OCC(=O)N2c3ccccc3NC(=O)C2(C)C)cc1[N+](=O)[O-] | -1.03%
14 | O=C(Nc1ccc(-n2ccnc2P(=O)(O)c2ccccc2)cc1)c1ccccc1Br | -0.12%
15 | CN(C)CC(O)COc1ccc(C(C)(C)c2ccc(OCC(O)CN(C)C)cc2)cc1 (stereo unspecified) | 1.29%
16 | COc1ccc([N+](=O)[O-])cc1NCC(=O)c1ccc(C)cc1 | -1.36%
17 | CC(C)[C@H](NC(=O)N1CCn2c1nc1ccccc12)C(=O)NCc1ccc2c(c1)OCO2 | -1.49%
18 | CCCc1nc2ccccc2c(C(=O)OCc2nnc(-c3cc(OC)c(OC)c(OC)c3)o2)c1CC | 0.34%
19 | Cc1ccc(CNC(=O)c2cccc3c2C(=O)c2ccc(N4CCC(C)CC4)cc2S3(=O)=O)cc1 | 40.5% (active)
20 | Cc1nc(CC(=O)NNS(=O)(=O)c2ccc(F)c(Cl)c2)cs1 | -0.41%
21 | FC(F)(F)c1cc(-c2ccco2)nc(NCc2ccc(Cl)cc2)n1 | 0.65%
22 | CC(/C=C/c1ccccc1)=N\NC(=O)C1CC1(C)c1ccccc1 (stereo unspecified) | -2.09%
23 | COc1ccc(/C=C2\SC(=S)N(CCCC(=O)NC3CCCC3)C2=O)cc1OC | -1.19%

Row | Structure (SMILES) | activation
24 | CN(C)S(=O)(=O)c1ccc(Oc2ccc(S(=O)(=O)N(C)C)cc2)cc1 | 23.4% (active)
25 | O=C(O)c1ccc2c3c(cccc13)C(=O)N(OS(=O)(=O)c1ccccc1)C2=O | 0.06%
26 | O=C(CCNC(=O)c1ccccc1)Nc1nc2ccccc2s1 | 2.26%
27 | Cc1ccc(O)c(NC(=S)NC(=O)COc2ccc(Br)cc2)c1 | 51.9% (active)
28 | Cc1cc(N2C(=O)C(O)=C(C(=O)c3ccc(C)o3)C2c2ccc(OCc3ccccc3)cc2)no1 (stereo unspecified) | 0.01%
29 | CC(CO)(CO)NC(=O)c1ccc(=O)[nH]n1 | 45.8% (active)
30 | CCCc1cc(=O)[nH]c(SCC(=O)N2CCN(S(=O)(=O)c3ccc(C)cc3C)CC2)n1 | -1.06%
31 | CCOC(=O)N/N=C1\CC(C)S(=O)(=O)c2ccc(Cl)cc21 (stereo unspecified) | -2.06%
32 | O=C(NCc1ccncc1)C(=O)NCC1OCCN1S(=O)(=O)c1ccc(Br)cc1 (stereo unspecified) | 0.38%
33 | O=C1/C(=C\c2ccsc2)NC(=S)N1c1ccccc1 | 0.14%
34 | CC(C)(c1ccccc1)c1ccc(OCCN)cc1 | 20.2% (active)
35 | CN(C)c1ccc(C=C2C(=O)OC3(CCCC3)OC2=O)cc1 | 3.44%
36 | COc1ccc(CNC(=O)c2nnn(CC(=O)Nc3cc(C)cc(C)c3)c2N)cc1 | 0.21%
37 | O=S(=O)(c1cccc(Cn2nnc(-c3ccc(F)cc3)n2)c1)N1CCOCC1 | 18.4%
38 | Cc1onc(-c2c(Cl)cccc2Cl)c1C(=O)NNC(=O)c1c(-c2c(Cl)cccc2Cl)noc1C | -1.38%
39 | COCC(C)NC(=O)CSc1nc2nn(-c3ccccc3)c(=O)c-2c2n1CCCCC2 (stereo unspecified) | -0.74%
40 | NC(=O)C1=C[C@H](c2csc3ccccc23)C[C@H](OCc2ccc(CO)cc2)O1 | 25.9% (active)
41 | CCOC(=O)Cn1c(=O)oc2cc(S(=O)(=O)N(C)Cc3ccco3)ccc21 | 1.29%
42 | Cc1ccc(S(=O)(=O)N2CCN(C(=O)Cc3sc(C)nc3-c3ccc(F)cc3)CC2)c(C)c1 | -2.3%
43 | Cc1ccc(-c2nn(-c3ccccc3)cc2/C=N/NC(=O)c2ccc3c(c2)OCO3)cc1 | -1.39%
44 | COc1ccc(OC)c(NC(=S)N2CCc3ccccc3C2)c1 | -1.2%
45 | COc1ccc(CCC(=O)c2ccc(OC)cc2)cc1 | -2.31%
46 | O=C(Nc1ccc2ccccc2c1)/C(=C/c1cccc(Br)c1)NC(=O)c1ccco1 | 0.36%

Row | Structure (SMILES) | activation
47 | O=[N+]([O-])c1ccccc1N/N=C1\CCc2ccccc21 | 1.32%
48 | C=C(C)CSc1nnc(-c2ccc(C)cc2)n1N | -2.48%
49 | CC1=CC(=C(C#N)c2nc3ccccc3s2)C=C(C)N1c1ccc(F)cc1F | 0.27%
50 | O=C(CNC(=O)c1ccccc1)Oc1ccc([N+](=O)[O-])cc1 | 2.42%
51 | CCOc1ncccc1C(=O)NCCc1ccc(OC)cc1 | -1.34%
52 | CCOc1cc(/C=C(\C#N)c2nc(-c3cccs3)c(NC(C)=O)s2)ccc1O | 23.4% (active)
53 | Cn1c2ccccc2c(=O)c2c(=O)n(Cc3ccco3)c(COc3ccccc3)nc21 | 1.8%
54 | C=CCN(C(=O)Nc1ccc2oc(C)nc2c1)c1ccccc1 | -0.77%
55 | COc1ccc(NC(=O)Cn2nnc(C(=O)NCCc3ccc(OC)c(OC)c3)c2N)cc1 | -0.34%
56 | COC(=O)c1sc(-c2ccc(C(C)(C)C)cc2)cc1NC(=O)/C=C/C(=O)O | 21.9% (active)
57 | COc1cc(OC)cc(C(=O)N[C@H](C(=O)OCC(=O)NC(C)c2ccccc2)C(C)C)c1 (stereo partly specified) | 76.7% (active)
58 | S=C(NCC1COc2ccccc2O1)Nc1ccc(Br)cc1 (stereo unspecified) | 6.93%
59 | C/C(=N/NS(=O)(=O)c1ccccc1)c1ccc(NC(=O)C(F)(F)F)cc1 | -0.88%
60 | CCN(CC)c1ccc2oc(=O)c(C)nc2c1 | 38% (active)
61 | C#CCOCCOCCOCCNc1nc(N2CCN(C(=O)C([C@@H](C)CC)n3cc(C(N)COC(=O)C(F)(F)F)nn3)CC2)nc(N2CCN(C(=O)[C@H](Cc3ccc(O)cc3)n3cc(C(N)[C@H](C)CC)nn3)CC2)n1 (stereo partly specified) | 0.32%
62 | CCOc1ccc(CCNC(=O)C2CCN(c3ccc(N4CCOCC4)nn3)CC2)cc1OCC | -0.01%
63 | CC1CCc2[nH]c3ccc(C(=O)N(C)CC(=O)Nc4cccc(F)c4)cc3c2C1 (stereo unspecified) | 2.82%
64 | COC(=O)c1ccc(OCC(O)CN(CCO)CC(O)Cn2ccc3ccccc32)cc1 (stereo unspecified) | 3.04%
65 | C=CCNC(=O)/C=C/c1ccc(C(C)C)cc1 | -2.22%
66 | C=CCOc1cccc(C2C(C(=O)c3ccc(C)o3)=C(O)C(=O)N2c2nnc(C)s2)c1 (stereo unspecified) | 47.7% (active)
67 | CCOc1ccc(Cn2nnc(C(=O)Nc3ccc(OC)cc3OC)c2N)cc1 | 25.1% (active)
68 | N#CC1(NC(=O)COC(=O)CCN=C2NS(=O)(=O)c3ccccc32)CCCCC1 | 0.35%
69 | O=C(NC(Nc1nc2ccc([N+](=O)[O-])cc2s1)(C(F)(F)F)C(F)(F)F)c1ccccc1 | 20% (active)

Row | Structure (SMILES) | activation
70 | CCCCCCCCCCCCC(NC(C)=O)(C(=O)OCC)C(=O)OCC | 1.74%
71 | Cc1ccc(S(=O)(=O)N2CCN(C(=O)N3CCOCC3)CC2)c(C)c1 | 0.27%
72 | CCCCc1nc(NCCN)c(C#N)c2c1CSC(C)(C)C2 | 7.89%
73 | O=C(NCc1ccccc1Cl)C1CCN(c2ncnc3c2nc2n3CCCCC2)CC1 | 0.32%
74 | COc1cc(C(CCN2CCN(c3ccccc3)CC2)c2c(OC)cc(OC)c3ccc(=O)oc23)cc(OC)c1OC (stereo unspecified) | 22.2% (active)
75 | Cc1nn(Cc2ccccc2)c(C)c1CNC(=O)c1ccc(F)c(S(=O)(=O)N2CCOCC2)c1 | 3.05%
76 | O=C(CCCN1C(=O)CCC1=O)Nc1ccc(Cl)c(C(F)(F)F)c1 | 6.54%
77 | COCCNC(=O)NC(=O)COC(=O)C1(c2ccc(Cl)cc2)CC1 | -1.47%
78 | O=C(Cn1c(-c2ccc(Cl)cc2)noc1=O)N1CCN(c2ccccc2F)CC1 | 2.36%
79 | CC(Oc1ccc2ccccc2c1)C(=O)NNC(=S)NC(=O)c1ccco1 (stereo unspecified) | 33.9% (active)
80 | COc1ccc(CN2C(=O)CC(Cc3ccc(C)cc3)C2=O)cc1OC (stereo unspecified) | -1.49%
81 | CCN(CC)CCC(c1cc(OC)c(OC)c(OC)c1)c1c(OC)cc(OC)c2c(-c3ccccc3)cc(=O)oc12 (stereo unspecified) | 2.08%
82 | COC(=O)Cc1cc(=O)oc2c(C)c(O)ccc12 | 3.75%
83 | CCS(=O)(=O)N1CCCC(C(=O)NCCCN(C)Cc2ccccc2)C1 (stereo unspecified) | -0.22%
84 | Cc1ccc(C)c(CN2CCC(CNC(=O)Nc3ccc(C)c(F)c3)CC2)c1 | 2.73%
85 | Cc1ccc2oc(=O)c3cnn(CC(=O)N(Cc4ccco4)C4CCCCC4)c3c2c1 | -1.36%
86 | COc1cc(OC)cc(C(=O)NCC(=O)OCC(=O)NC(C)CCc2ccccc2)c1 (stereo unspecified) | -0.13%
87 | CCc1cccc(CC)c1NC(=O)COc1ccccc1C(=O)c1cc(C#N)c(=O)n(C2CCCCC2)c1 | 2.32%
88 | Cc1ccccc1N1CC(C(=O)Nc2ccc(S(=O)(=O)N3CCCC3)cc2)CC1=O (stereo unspecified) | 1.72%
89 | COc1ccc(N2CCN(C(=O)[C@@H](NC(=O)c3cc(OC)cc(OC)c3)C(C)C)CC2)cc1 | -0.71%
90 | CN(C)S(=O)(=O)c1ccc(NC(=O)N2CCOCC2)cc1 | -0.79%
91 | COCCn1c(N)c(NCc2ccccc2)c(=O)[nH]c1=O | 0.2%
